The list is not random: actives were taken first. Their share in the collection is about 8.1%.
KB-V1 cytotox: KB-V1 MDR subline cytotoxicity; KB-V1 MDR cells viability, CellTiter-Glo, 72 h; Potency, µM (highest dose often 46.1 µM), usual class: cytotoxic; 3.4% of 400,000 active; note: nearly all actives have a fitted effect of over 60% in size
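Potencies derive from concentration-effect curves fitted to normalized luminescence (CellTiter-Glo) of KB-V1 cells treated for 72 h at 37 degrees C in phenol-red-free DMEM containing 10% FBS.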
KB-3-1 cytotox: KB-3-1 parental cell cytotoxicity | Potency, µM (doses to about 46.1 µM), actives largely listed as cytotoxic | KB-3-1 viability, CellTiter-Glo ATP luminescence, 72 h | AID 1347075 | 1.4% of 400,000 active; note: nearly all actives have a fitted effect of over 60% in size
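Multi-concentration cytotoxicity screen in KB-3-1 cells grown in DMEM lacking phenol red with 10% FBS. After 72 h at 37 °C with compound, ATP-dependent luminescence was recorded.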
MCF10A rereplic: inducers of DNA re-replication in MCF 10A breast cells; Potency, µM (titrated, usually from 46.1 µM), hits mostly activators; 2.9% of 350,000 active; MCF 10A DNA re-replication, Hoechst nuclear intensity, 48 h; note: nearly all actives have a fitted effect of over 50% in size
SW480 rereplic: induces DNA re-replication in SW480 colon adenocarcinoma cells; 1.8% of 340,000 active; SW480 DNA re-replication, Hoechst DNA content imaging, 48 h; Potency, µM (series often up to 46.1 µM), usual class: activators; note: nearly all actives have a fitted effect of over 55% in size
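Image-based DNA-content assay: after two days of treatment, nuclei were labelled with the DNA dye Hoechst and imaged, and hits were compounds raising the count of nuclei showing high fluorescence intensity.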
ELG1 DNA repair: blocks ELG1-dependent DNA repair in HEK293T cells. HEK293T ELG1-luciferase reporter, luminescence, 16 h; DNA damage induced by 5-fluorouridine. Potency, µM (series often up to 46.1 µM), usual class: inhibitors. 2.3% of 330,000 active. AID 504467; note: nearly all actives have a fitted effect of over 55% in size
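Step one: seed 2,000 cells per well. Step two: pin-transfer compound or DMSO alongside 5-fluorouridine. Step three: incubate 16 hr, 37 °C, 5% CO2. Step four: add ONE-Glo, wait 30 min, read luminescence.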
Large screens that a line does not name were inactive. Calls come from the whole dose curve; as a rule, active = well fitted curve in the direction sought with a large enough effect; inconclusive = small, poorly fitted or top-dose-only effect, or another doubt; inactive = no such curve, though single readings can be large; an effect the other way counts as inactive or inconclusive.

Cc1ccccc1Oc1nc2c(C)cccn2c(=O)c1/C=C(\C#N)C(=O)Nc1c(C)n(C)n(-c2ccccc2)c1=O	KB-V1 cytotox inconclusive, MCF10A rereplic 21µM, SW480 rereplic inconclusive
CCOc1cc(Cl)c(NC(=O)CC)cc1OCC	SW480 rereplic 18µM
COc1nc(OC)nc(N2CCC(C(=O)NCC3CCCCC3)CC2)n1	KB-V1 cytotox 18µM
Cc1nn2c(-c3ccc(F)cc3)ccnc2c1Br	KB-V1 cytotox inconclusive
CCOC(=O)N1CCN(CC(=O)Nc2nc3ccc(OC)cc3s2)CC1	ELG1 DNA repair 14.6µM
COc1ccc(C(=O)OC/C(O)=C(\C#N)c2nc3ccccc3[nH]2)cc1S(=O)(=O)N1CCOCC1	none
CC(C)(C)c1ccc(-c2cn(-c3ccc(Br)cc3)c3[n+]2CCCS3)cc1	KB-3-1 cytotox inconclusive, MCF10A rereplic inconclusive, ELG1 DNA repair 4.11µM
Cc1ccc(CNC(=O)C(C)C2Sc3ccccc3NC2=O)cc1 (centres undefined)	none
Cc1cc(C)c2c(=O)n(CC(=O)NC3CCCC3)sc2n1	KB-3-1 cytotox inconclusive, MCF10A rereplic 21µM
Cc1c(N(C(=O)CNC(=O)c2ccccc2)C2(C(=O)NC3CCCC3)CCCCC2)c(=O)n(-c2ccccc2)n1C	none
COCCNC(=O)CN(c1cc(C(F)(F)F)ccc1Cl)S(C)(=O)=O	none
OC[C@@H]1[C@@H](c2ccc(Cl)cc2)C(c2cccc(Cl)c2)=NN1c1ccccc1	KB-V1 cytotox inconclusive, MCF10A rereplic inconclusive, SW480 rereplic 2.31µM
CSc1cccc(NC(=O)CN2C(=O)COc3ccc(Cl)cc32)c1	KB-V1 cytotox inconclusive (no result: MCF10A rereplic, SW480 rereplic, ELG1 DNA repair)
Cc1ccc(/C(=N/Nc2ncnc3ccccc23)C(=O)O)cc1	SW480 rereplic 18.4µM, ELG1 DNA repair inconclusive
O=C(NCC1(c2ccccc2)CCCC1)C1(c2ccccc2)CCCC1	KB-V1 cytotox inconclusive, MCF10A rereplic inconclusive
O=C(NCC1CCCO1)c1ccc2c(=O)n(CC3CCCO3)c(=S)[nH]c2c1 (centres undefined)	none
Cc1ccc(-c2nc(NCCCO)c3ccccc3n2)cc1	KB-V1 cytotox inconclusive, ELG1 DNA repair inconclusive
CCOCCC(=O)Nc1ccc2c(c1)c(=O)n(C)n2CC=C(C)C	KB-3-1 cytotox 3.7µM (no result: MCF10A rereplic, SW480 rereplic, ELG1 DNA repair)
CC(C)(C)N(Cc1ccc2c(c1)OCO2)C(=O)/C=C\S(=O)c1ccccc1 (centres undefined)	KB-3-1 cytotox inconclusive, MCF10A rereplic 10.3µM, SW480 rereplic 9.2µM (no result: ELG1 DNA repair)
Cc1c(C2=CCN(S(=O)(=O)c3ccc(Br)cc3)CC2)c2ccccc2n1C	MCF10A rereplic inconclusive, SW480 rereplic inconclusive
Nc1ccc(-c2ccc(N)c([N+](=O)[O-])c2)cc1[N+](=O)[O-]	none
CC1CCCC(C)N1C(=O)c1cccc2c1-c1ccccc1/C2=N/O (centres undefined)	ELG1 DNA repair 20.6µM
CCN1CCN(CC(=O)Nc2cc(S(=O)(=O)N(CC)c3ccccc3)ccc2Cl)CC1	MCF10A rereplic 21µM, SW480 rereplic inconclusive
CCOc1ccc(S(=O)(=O)NCCCn2ccnc2)cc1	KB-V1 cytotox inconclusive, MCF10A rereplic 23.1µM
Cc1ccc(C)c(NC(=O)c2cccc(Oc3ccc([N+](=O)[O-])cc3Cl)c2)c1	none
CCOC(=O)c1[nH]c2ccccc2c1NC(=O)c1ccc(Br)cc1	none (no result: MCF10A rereplic, SW480 rereplic, ELG1 DNA repair)
Clc1cccc(-c2ccc(-c3nc4ccccn4c3NCc3ccccc3)cc2)c1	MCF10A rereplic 16.4µM, SW480 rereplic inconclusive, ELG1 DNA repair inconclusive
O=C(Nc1nc(-c2ccccn2)cs1)c1ccc(Cl)s1	KB-V1 cytotox inconclusive, KB-3-1 cytotox inconclusive, ELG1 DNA repair inconclusive
COc1ccc(C2C3=C(CC(C)(C)CC3=O)Nc3cc4c(cc32)OCO4)cc1 (centres undefined)	none
CCCCNC(=O)Nc1ccc2c(c1)N(C)C(=O)c1ccccc1S2	none
COc1cc2c(cc1OC)C(C)N(C(=O)Nc1cc(C)cc(C)c1)CC2 (centres undefined)	KB-V1 cytotox 6.51µM, KB-3-1 cytotox inconclusive, MCF10A rereplic 3.66µM, SW480 rereplic inconclusive, ELG1 DNA repair inconclusive

Screens as filed in PubChem.
